# Source: PubChem BioAssay (NMMLSC)
# RPL19A-GFP yeast – modulators of TOR pathway RPL19A-GFP in S. cerevisiae | S. cerevisiae RPL19A-GFP strain, flow cytometry, 3 h; hits give low values | percent response vs DMSO, % at 10 µM | hit rate 0.3% among 330,000 | AID 2025;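 active = percent response vs DMSO below 50%; inconclusive = fewer than 70 events counted for the yeast strain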;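 note: median channel GFP fluorescence of the barcoded RPL19A-GFP strain; ratio of sample median GFP to plate DMSO average so 100% = DMSO; lower means less RPL19A-GFP as with rapamycin TOR inhibition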
# AGP1-GFP MLPCN – yeast TOR pathway AGP1-GFP modulation; S. cerevisiae AGP1-GFP multiplex flow cytometry, 3 h; GFP as percent of DMSO wells; GFP response vs DMSO, % at 10 µM; hit rate 0.02% among 320,000; AID 2066;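 active = GFP response relative to DMSO above a set limit, near screen average plus 3 SD, cut at about 150% in these data; inconclusive = fewer than 70 cells counted for the yeast strain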;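 note: median GFP channel fluorescence of the gated AGP1 strain per well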
# LAP4 TOR yeast – yeast TOR pathway LAP4-GFP modulation; GFP response vs DMSO, % at 10 µM; S. cerevisiae LAP4-GFP multiplex, flow cytometry GFP, 3 h; median GFP as percent of DMSO wells; hit rate 0.34% among 320,000;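 active = GFP response vs DMSO above a set limit, about the screen mean plus 3 SD, cut at about 150% in these data; inconclusive = under 70 cell events counted for the yeast strain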
# CIT2 TOR yeast – modulators of TOR pathway CIT2-GFP in S. cerevisiae; hit rate 0.065% among 320,000; GFP response vs DMSO, % at 10 µM; S. cerevisiae CIT2-GFP strain, flow cytometry, 3 h; 100 means same as DMSO wells;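 active = GFP response relative to DMSO above a set limit, near the screen mean plus 3 SD, cut at about 150% in these data; inconclusive = Fewer than 70 cells measured for a yeast strain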;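 note: ratio of well median GFP fluorescence to mean of DMSO wells on the plate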
# MEP2 TOR yeast – modulators of TOR pathway MEP2-GFP in S. cerevisiae. S. cerevisiae MEP2-GFP strain, flow cytometry GFP, 3 h; 100% = DMSO control level. hit rate 0.51% among 330,000. GFP response vs DMSO, % at 10 µM;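 active = GFP response versus DMSO above a set limit, roughly screen mean plus 3 SD, cut at about 180% in these data; inconclusive = fewer than 70 cells counted for a yeast strain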;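 note: median GFP fluorescence of the barcode-gated MEP2-GFP cells per well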
# * = called active by the depositor; ? = inconclusive; / = no result shown; [ ] = remark or other dose. An excerpt weighted towards active compounds, which were near 0.93% of everything screened.
SMILES,RPL19A-GFP yeast,AGP1-GFP MLPCN,LAP4 TOR yeast,CIT2 TOR yeast,MEP2 TOR yeast
Cc1ccccc1CN1CCc2c(OCC(=O)N3CCCCC3)cccc2C1=O,93.6,97.3,96.7,94.4,107.0
CC(C)COc1nc2ccccc2nc1C(C#N)C(=O)NC1CCCCC1 (stereo unspecified),/,29.6,88.2,?,307.1*[may fluoresce violet]
O=C(O)c1cccc(NC(=O)c2ccc3c(c2)C(=O)N(c2ccccc2)C3=O)c1,85.9,?,50.2,?,376.2*[may fluoresce violet]
CCOc1cccc(/C=C2\NC(=S)N(c3ccccc3)C2=O)c1O,18.2*[may fluoresce violet],?,75.8,?,423.6*[may fluoresce violet]
CCCNC(=S)N1CCC(n2cnc3ccccc32)CC1,92.8,97.2,100.6,93.3,98.7
COc1ccc(C(=O)N2CCN(C(=O)C3COc4ccccc4O3)CC2)cc1 (stereo unspecified),103.3,97.2,94.5,94.9,103.2
O=C(c1ccc(NS(=O)(=O)c2cccc3cccnc23)cc1)N1CCCCC1,49.7*[may fluoresce violet],?,?,?,?
CCC(C)(C)NC(=O)C(c1ccco1)N(C(=O)CNC(=O)c1cccs1)c1cccnc1 (stereo unspecified),53.7,40.6,90.8,?,288.5*[may fluoresce violet]
COc1ccc(-c2cc3cc4c(cc3cn2)OCO4)cc1,95.7,99.6,104.5,88.1,97.9
N=c1c(C(=O)NC2CCCCC2)cc2c(=O)n3ccccc3nc2n1CC1CCCO1 (stereo unspecified),44.2*[may fluoresce violet],?,?,?,?
CCc1ccc(/C=C2/SC(=S)N(CCC(=O)NCCCN3CCOCC3)C2=O)cc1,102.6,96.2,73.3,95.5,86.6
O=C(N1CCOCC1)N1c2ccccc2CC(N2CCOCC2)c2ccccc21 (stereo unspecified),87.2,/,82.3,91.0,90.5
NCCSc1c(-c2ccc(F)cc2)[nH]c2ccccc12,73.8,24.5,100.9,?,616.4*[may fluoresce violet]
CN1CC(=O)NC1=NC(=O)C12CC3CC(CC(C3)C1)C2,92.6,88.9,229.2*,78.7,98.9
c1ccc(Cn2c(CNc3nc4ccccc4n3CCN3CCCCC3)nc3ccccc32)cc1,51.5,/,89.4,?,240.5*[may fluoresce violet]
COCC(=O)Nc1cc([N+](=O)[O-])ccc1C,/,30.5,92.1,102.3,216.5*
COc1ccc(N2CCN(C(=O)Cn3c(=O)[nH]c4ccsc4c3=O)CC2)cc1,45.4*[may fluoresce violet],?,97.0,?,573.1*[may fluoresce violet]
Cc1ccc(NC(=O)c2cc(NC(=O)c3ccco3)ccc2N2CCOCC2)cc1,98.5,97.1,102.6,94.0,99.8
O=C(COc1cccc(NC(=O)c2cccc([N+](=O)[O-])c2)c1)c1ccc(Br)cc1,60.9,?,59.3,?,258.9*[may fluoresce violet]
Cc1ccc(NC(=O)COC(=O)c2cc(=O)c3ccccc3o2)c(Br)c1,102.1,92.6,100.1,97.6,102.0
O=C1Nc2ccc(Br)cc2C1(O)Cc1ccncc1 (stereo unspecified),15.8*[may fluoresce violet],?,112.5,?,437.9*[may fluoresce violet]
Cc1oc2cc(O)ccc2c(=O)c1Oc1ccccc1,100.7,100.4,103.9,104.1,100.5
Cc1cc(C)nc(N2CCN(C(=O)CCC(=O)Nc3nnc(C(C)C)s3)CC2)n1,46.5*[may fluoresce violet],21.8,89.0,?,709.9*[may fluoresce violet]
O=C(O)Cc1ccc2ccc3ccccc3c2c1,75.6,112.2,157.5*,94.6,100.8
CCOc1ccc2c(c1)c(C(C)=O)c(C)n2-c1ccccc1,35.0*[may fluoresce violet],/,98.7,?,628.1*[may fluoresce violet]
SMILES,RPL19A-GFP yeast,AGP1-GFP MLPCN,LAP4 TOR yeast,CIT2 TOR yeast,MEP2 TOR yeast
Cc1ccc(NC(=S)N2CCSC2c2cccs2)cc1 (stereo unspecified),107.9,116.4,154.9*,165.3*,182.4*
CC(C)(C)SCCNC(=O)CN1C(=O)c2cccc3cccc1c23,102.1,99.2,81.8,97.1,93.1
COc1ccccc1N1CCN(C2CCCN(Cc3ccc(Cl)cc3)C2)CC1 (stereo unspecified),103.3,96.8,82.0,100.8,103.2
CN(C)c1cccc(C(=O)N/N=C/c2ccccc2F)c1,63.6,16.2,106.1,?,290.8*[may fluoresce violet]
CCC(C)(C)NC(=O)C(c1ccc(C)cc1)N(Cc1ccco1)C(=O)Cn1nnc2ccccc21 (stereo unspecified),98.6,102.3,95.3,100.0,103.0
NNC(=O)c1ccc(COc2ccc3ccccc3c2)cc1,89.3,90.9,192.5*,77.1,104.3
COC(=O)CN1C(=O)COc2ccc(S(=O)(=O)N3CCCCCC3)cc21,96.9,96.5,92.8,98.1,95.3
